Drawing on PubChem BioAssay (NCI), this text covers growth for 14 compounds.

This is part of a sample that, as a whole, favours compounds with a hit. Of some 83,000 tested, about 20% had one in any assay.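 Method: cells in 96-well plates; compound added at one concentration; 48 h incubation; percent growth measured; values under 10 scored active.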 A number with no mark means an inactive call. Active and inactive are the calls of the source.

The assay concerns MDA-MB-468 breast. Put plainly: NCI-60 one-dose screen, 48 h (100 = growth as untreated, 0 = no growth, -100 = all killed). Particulars: 10 µM unless noted.
For the compound `COc1ccccc1N1C(=O)/C(=C/C2=Cc3ccccc3OC2)SC1=S`, the growth was 95%. Consider `O=c1[nH]c(-c2cn(-c3ccc(Cl)cc3)nn2)nc2ccccc12`, for which the growth was 77.1%. The value for `COc1ccc(CCCc2c3[n+](cc4c(OC)c(OC)ccc24)CCc2cc4c(cc2-3)OCO4)cc1` was 1.74% (active); that for `CN1CCN(Cc2ccc3c(NNC(=O)c4ccccc4)nc4cc(F)ccc4n23)CC1` was -12.5% (active). For `O=C1/C(=C/c2ccc(-c3cccc(C(F)(F)F)c3)o2)SC(=S)N1CCc1ccc(O)cc1`, the growth was 95%. For `Cc1cc(N2CCOCC2)nc(N2CCOCC2)n1`, the growth was 94.6%.

With `Clc1nc(Cl)c2ncn(-c3ccccc3)c2n1`, the growth was 3.71% (active). Regarding `Cc1nn(-c2cc(NC3CCC(O)CC3)c3c(=O)[nH]c(CCC(F)(F)F)cc3c2)c2c1C(=O)CC(C)(C)C2` (centres undefined), the growth is 5.19% (active). The value for `CCN(C)S(=O)(=O)Nc1cccc(Nc2ncnc3cc(NC(=O)CCl)ccc23)c1Cl` was 9.82% (active). The value for `COc1ccc(C2CC(c3cc(OC)c(OC)c(OC)c3)=NN2C(C)=O)cc1OCC(=O)Nc1nc2ccc(C(F)(F)F)cc2s1` (centres undefined) was 84.1%; that for `Cc1nc2cncc(C#Cc3cncc(C(=O)Nc4ccc(CN5CCN(C)CC5)c(C(F)(F)F)c4)c3)c2nc1C` was 37.3%. Under `COc1ccc2c(O)c(/C=C3\N=Nc4ncccc43)oc2c1C[C@@H]1CCNC[C@H]1F` stands -52.9% (active); under `O=C1/C(=C\c2ccc(Br)o2)SC(=S)N1CCc1ccc(O)cc1`, 28.2%.

Regarding `CCOC(=O)c1sc(Nc2ncccn2)nc1-c1ccccn1`, the growth was 10.4%.
